Data as given in PubChem BioAssay (NCI).
This is part of a sample that, as a whole, favours compounds with a hit. Of some 79,000 tested, about 15% had one in any assay. A number with no mark means an inactive call. Activity calls are given as the source filed them. No stated cut-off is given here; in the data, active means growth inhibition above about 70%; inactive means the rest.

Columns and labels:
[1] = NCI Yeast Anticancer Drug Screen. Data for the wt1 strain (AID 149);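 further: 0% = growth of vehicle-treated wt1 cultures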; conditions: S. cerevisiae wt1 strain (SPY 50644) growth inhibition, hits give high values
How it was run: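 Yeast wt1 strain exposed to compounds; growth inhibition measured relative to vehicle-treated controls.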

[2] = NCI Yeast Anticancer Drug Screen. Data for the rad50EPP+ strain (AID 151);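 further: 0% = growth of vehicle-treated control cultures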; conditions: S. cerevisiae rad50 mutant strain, hits give high values
How it was run: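 Genetically defined yeast (rad50EPP+, DNA damage repair alteration) is grown with compound, and inhibition of growth is expressed relative to vehicle-treated controls.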

[3] = NCI Yeast Anticancer Drug Screen. Data for the mgt1 strain (AID 153); conditions: S. cerevisiae mgt1 mutant growth inhibition, hits give high values
How it was run: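 In the mgt1 strain, test compounds were added and growth inhibition was determined relative to vehicle-treated controls.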

[4] = NCI Yeast Anticancer Drug Screen. Data for the rad50 strain (AID 155);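 further: 0% = growth of vehicle-only cultures of the same strain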; conditions: S. cerevisiae rad50 strain growth inhibition, hits give high values
How it was run: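 Yeast carrying a defined DNA repair defect were exposed to test compounds, and growth was compared with vehicle-treated controls to give percent inhibition.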

[5] = NCI Yeast Anticancer Drug Screen. Data for the mec2-1 strain (AID 157); conditions: S. cerevisiae mec2-1 strain, hits give high values
How it was run: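 Each compound was tested on mec2-1 yeast, a strain altered in DNA damage repair or cell cycle control. Growth inhibition is reported relative to vehicle.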

[6] = NCI Yeast Anticancer Drug Screen. Data for the rad14 strain (AID 159);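 further: 0% = growth of vehicle-treated control cultures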; conditions: S. cerevisiae rad14 strain growth inhibition, hits give high values
How it was run: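 Yeast cells carrying a defined DNA-repair defect were exposed to compounds, and growth inhibition was calculated relative to vehicle-treated control cultures.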

[7] = NCI Yeast Anticancer Drug Screen. Data for the CLN2oe strain (AID 163);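 further: 0% = growth of vehicle-only control cultures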; conditions: S. cerevisiae CLN2oe strain, hits give high values
How it was run: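 First, the altered yeast strain was treated with each compound; second, its growth was measured; finally, inhibition was derived by comparison with vehicle controls.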

[8] = NCI Yeast Anticancer Drug Screen. Data for the cln2 rad14 strain (AID 165);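 further: 0% = growth equal to vehicle treated cultures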; conditions: S. cerevisiae cln2 rad14 strain, hits give high values
How it was run: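 Test compounds were added to cln2 rad14 yeast cultures; inhibition of growth was then determined by comparison with vehicle treatment.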

[9] = NCI Yeast Anticancer Drug Screen. Data for the bub3 strain (AID 167); conditions: S. cerevisiae bub3 mutant strain, hits give high values
How it was run: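 Compounds were applied to a genetically altered yeast strain carrying a cell-cycle control defect. Growth inhibition was scored against vehicle-treated controls.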

[10] = NCI Yeast Anticancer Drug Screen. Data for the mlh1 strain (AID 171);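 further: 0% = growth of vehicle-treated control cultures of the same strain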; conditions: S. cerevisiae mlh1 strain growth inhibition, hits give high values
How it was run: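 Inhibition values reflect reduced yeast growth in the presence of compound, referenced to vehicle controls, using a strain chosen for its alteration in DNA repair or cell cycle control.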

[11] = NCI Yeast Anticancer Drug Screen. Data for the mlh1 rad18 strain (AID 175); conditions: S. cerevisiae mlh1 rad18 strain growth inhibition, hits give high values
How it was run: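 Inhibition values reflect reduced growth of mutant yeast versus vehicle-treated controls following compound exposure; the mutations affect DNA damage repair.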

[12] = NCI Yeast Anticancer Drug Screen. Data for the rad18 strain (AID 177); conditions: S. cerevisiae rad18 mutant growth inhibition, hits give high values
How it was run: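 Steps: expose repair-mutant yeast to compound; measure growth; express as inhibition relative to vehicle control.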

[13] = NCI Yeast Anticancer Drug Screen. Data for the rad52 strain (AID 147);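 further: 0% = growth of vehicle-treated control cultures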; conditions: S. cerevisiae rad52 mutant growth inhibition, hits give high values
How it was run: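 Inhibition of yeast growth, referenced to vehicle controls, was the measured output for a strain with defective DNA damage repair.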

[14] = NCI Yeast Anticancer Drug Screen. Data for the sgs1 mgt1 strain (AID 161);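 further: 0% = growth of cultures given vehicle only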; conditions: S. cerevisiae sgs1 mgt1 strain, hits give high values
How it was run: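 Read-out: growth inhibition vs vehicle controls. Cells: mutant yeast strain deficient in DNA damage repair.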

[15] = NCI Yeast Anticancer Drug Screen. Data for the wt2 strain (AID 169);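 further: 0% = growth of vehicle-treated yeast cultures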; conditions: S. cerevisiae wt2 strain growth inhibition, hits give high values
How it was run: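 The panel's yeast strains carry defined changes in DNA repair or cell cycle genes. Each strain is grown with compound, and growth loss is scored relative to vehicle.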

[16] = NCI Yeast Anticancer Drug Screen. Data for the sgs1 strain (AID 173);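 further: 0% = growth of vehicle-only control cultures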; conditions: S. cerevisiae sgs1 mutant, hits give high values
How it was run: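 Vehicle-treated cultures served as reference for growth inhibition of a yeast strain altered in DNA damage repair or cell cycle control after compound exposure.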

[17] = at 5.0 µM (retest, dose inferred, filed as 0.5)
[18] = at 50.0 µM (retest, dose inferred, filed as 5.0)

SMILES: C[C@]12CC[C@H](O)CC1=CC[C@@H]1[C@@H]2CC[C@]2(C)C(=O)CC[C@@H]12
- growth inhibition ([1]; at 1.2 µM): -44%
- growth inhibition ([1]; at 3.7 µM): -65%
- growth inhibition ([1]; at 11.0 µM): -70%
- growth inhibition ([1]; at 33.0 µM): 50%
- growth inhibition ([1]; at 100.0 µM): 87% (active)
- growth inhibition ([2]; at 1.2 µM): -64%
- growth inhibition ([2]; at 3.7 µM): 4%
- growth inhibition ([2]; at 11.0 µM): 0%
- growth inhibition ([2]; at 33.0 µM): 36%
- growth inhibition ([2]; at 100.0 µM): 65%
- growth inhibition ([3]; at 1.2 µM): -65%
- growth inhibition ([3]; at 3.7 µM): -68%
- growth inhibition ([3]; at 11.0 µM): -62%
- growth inhibition ([3]; at 33.0 µM): 52%
- growth inhibition ([3]; at 100.0 µM): 96% (active)
- growth inhibition ([4]; at 1.2 µM): -73%
- growth inhibition ([4]; at 3.7 µM): -41%
- growth inhibition [4, 17]: 58%
- growth inhibition ([4]; at 11.0 µM): -57%
- growth inhibition ([4]; at 33.0 µM): 78% (active)
- growth inhibition [4, 18]: 98% (active)
- growth inhibition ([4]; at 50.0 µM): 88.5% (active)
- growth inhibition ([4]; at 100.0 µM): 91% (active)
- growth inhibition ([5]; at 1.2 µM): -94%
- growth inhibition ([5]; at 3.7 µM): -71%
- growth inhibition [5, 17]: 56%
- growth inhibition ([5]; at 11.0 µM): -66%
- growth inhibition ([5]; at 33.0 µM): 79% (active)
- growth inhibition [5, 18]: 98% (active)
- growth inhibition ([5]; at 50.0 µM): 87.8% (active)
- growth inhibition ([5]; at 100.0 µM): 90% (active)
- growth inhibition ([6]; at 1.2 µM): -57%
- growth inhibition ([6]; at 3.7 µM): -52%
- growth inhibition ([6]; at 11.0 µM): -39%
- growth inhibition ([6]; at 33.0 µM): 77% (active)
- growth inhibition ([6]; at 100.0 µM): 96% (active)
- growth inhibition ([7]; at 1.2 µM): -16%
- growth inhibition ([7]; at 3.7 µM): 2%
- growth inhibition ([7]; at 11.0 µM): 8%
- growth inhibition ([7]; at 33.0 µM): 54%
- growth inhibition ([7]; at 100.0 µM): 94% (active)
- growth inhibition [8, 17]: 64%
- growth inhibition [8, 18]: 75% (active)
- growth inhibition ([8]; at 50.0 µM): 88.5% (active)
- growth inhibition ([9]; at 1.2 µM): -23%
- growth inhibition ([9]; at 3.7 µM): -36%
- growth inhibition [9, 17]: 20%
- growth inhibition ([9]; at 11.0 µM): -17%
- growth inhibition ([9]; at 33.0 µM): 72% (active)
- growth inhibition [9, 18]: 78% (active)
- growth inhibition ([9]; at 50.0 µM): 86.2% (active)
- growth inhibition ([9]; at 100.0 µM): 92% (active)
- growth inhibition ([10]; at 1.2 µM): -51%
- growth inhibition ([10]; at 3.7 µM): -81%
- growth inhibition ([10]; at 11.0 µM): -49%
- growth inhibition ([10]; at 33.0 µM): 37%
- growth inhibition ([10]; at 100.0 µM): 97% (active)
- growth inhibition [11, 17]: 37%
- growth inhibition [11, 18]: 99% (active)
- growth inhibition ([11]; at 50.0 µM): 87.7% (active)
- growth inhibition ([12]; at 1.2 µM): -29%
- growth inhibition ([12]; at 3.7 µM): -24%
- growth inhibition ([12]; at 11.0 µM): -7%
- growth inhibition ([12]; at 33.0 µM): 78% (active)
- growth inhibition ([12]; at 100.0 µM): 95% (active)

SMILES: c1cc2c(cc1C1OC[C@H]3[C@@H](c4ccc5c(c4)OCO5)OC[C@@H]13)OCO2 (stereo partly drawn)
- growth inhibition ([13]; at 1.2 µM): -9%
- growth inhibition ([13]; at 3.7 µM): -16%
- growth inhibition ([13]; at 11.0 µM): -3%
- growth inhibition ([13]; at 33.0 µM): -1%
- growth inhibition ([13]; at 100.0 µM): -6%
- growth inhibition ([2]; at 1.2 µM): -7%
- growth inhibition ([2]; at 3.7 µM): -16%
- growth inhibition ([2]; at 11.0 µM): 3%
- growth inhibition ([2]; at 33.0 µM): 16%
- growth inhibition ([2]; at 100.0 µM): 2%
- growth inhibition ([3]; at 1.2 µM): -4%
- growth inhibition ([3]; at 3.7 µM): -9%
- growth inhibition ([3]; at 11.0 µM): -2%
- growth inhibition ([3]; at 33.0 µM): -5%
- growth inhibition ([3]; at 100.0 µM): -5%
- growth inhibition ([4]; at 1.2 µM): -16%
- growth inhibition ([4]; at 3.7 µM): -19%
- growth inhibition [4, 17]: 2%
- growth inhibition ([4]; at 11.0 µM): -16%
- growth inhibition ([4]; at 33.0 µM): -22%
- growth inhibition [4, 18]: 3%
- growth inhibition ([4]; at 50.0 µM): 15.3%
- growth inhibition ([4]; at 100.0 µM): 8%
- growth inhibition ([5]; at 1.2 µM): -2%
- growth inhibition ([5]; at 3.7 µM): -4%
- growth inhibition [5, 17]: 2%
- growth inhibition ([5]; at 11.0 µM): -4%
- growth inhibition ([5]; at 33.0 µM): -5%
- growth inhibition [5, 18]: 8%
- growth inhibition ([5]; at 50.0 µM): -0.6%
- growth inhibition ([5]; at 100.0 µM): -1%
- growth inhibition ([6]; at 1.2 µM): 1%
- growth inhibition ([6]; at 3.7 µM): 6%
- growth inhibition ([6]; at 11.0 µM): 17%
- growth inhibition ([6]; at 33.0 µM): 26%
- growth inhibition ([6]; at 100.0 µM): 28%
- growth inhibition [14, 17]: 7%
- growth inhibition [14, 18]: 20%
- growth inhibition ([14]; at 50.0 µM): 60%
- growth inhibition ([7]; at 1.2 µM): -7%
- growth inhibition ([7]; at 3.7 µM): -9%
- growth inhibition ([7]; at 11.0 µM): -10%
- growth inhibition ([7]; at 33.0 µM): -9%
- growth inhibition ([7]; at 100.0 µM): -7%
- growth inhibition [8, 17]: -2%
- growth inhibition [8, 18]: -8%
- growth inhibition ([8]; at 50.0 µM): 10.8%
- growth inhibition ([9]; at 1.2 µM): 14%
- growth inhibition ([9]; at 3.7 µM): 26%
- growth inhibition [9, 17]: 70% (active)
- growth inhibition ([9]; at 11.0 µM): 37%
- growth inhibition ([9]; at 33.0 µM): 46%
- growth inhibition [9, 18]: 83% (active)
- growth inhibition ([9]; at 50.0 µM): 75.8% (active)
- growth inhibition ([9]; at 100.0 µM): 39%
- growth inhibition ([15]; at 1.2 µM): -1%
- growth inhibition ([15]; at 3.7 µM): 2%
- growth inhibition ([15]; at 11.0 µM): 7%
- growth inhibition ([15]; at 33.0 µM): 24%
- growth inhibition ([15]; at 100.0 µM): 12%
- growth inhibition ([10]; at 1.2 µM): -16%
- growth inhibition ([10]; at 3.7 µM): -8%
- growth inhibition ([10]; at 11.0 µM): -8%
- growth inhibition ([10]; at 33.0 µM): -8%
- growth inhibition ([10]; at 100.0 µM): -6%
- growth inhibition ([16]; at 1.2 µM): -16%
- growth inhibition ([16]; at 3.7 µM): -11%
- growth inhibition ([16]; at 11.0 µM): 3%
- growth inhibition ([16]; at 33.0 µM): 9%
- growth inhibition ([16]; at 100.0 µM): 15%
- growth inhibition [11, 17]: 7%
- growth inhibition [11, 18]: 17%
- growth inhibition ([11]; at 50.0 µM): 27.6%
- growth inhibition ([12]; at 1.2 µM): -10%
- growth inhibition ([12]; at 3.7 µM): -6%
- growth inhibition ([12]; at 11.0 µM): -4%
- growth inhibition ([12]; at 33.0 µM): -8%
- growth inhibition ([12]; at 100.0 µM): -11%
